# Compounds without any hit were thinned out: in the full panel of roughly 79,000, 15% have a hit. Values without a mark were called inactive. Calls of active or inactive are those of the source. No stated cut-off is given here; in the data, active means growth inhibition above about 70%; inactive means the rest.
# Key:
# [1] = NCI Yeast Anticancer Drug Screen. Data for the rad50 strain (AID 155);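 further: 0% = growth of vehicle-only cultures of the same strain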; conditions: S. cerevisiae rad50 strain growth inhibition; at 50.0 µM; stronger effect = higher value
# Procedure, shortened: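 Cells are treated with compound, grown, and their growth is then scored against vehicle-only cultures of the same repair-deficient yeast strain.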
# [2] = NCI Yeast Anticancer Drug Screen. Data for the mec2-1 strain (AID 157); conditions: S. cerevisiae mec2-1 strain, at 50.0 µM, stronger effect = higher value
# Procedure, shortened: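 Using mec2-1 yeast: add compound, measure growth, express inhibition versus vehicle-treated cultures.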
# [3] = NCI Yeast Anticancer Drug Screen. Data for the sgs1 mgt1 strain (AID 161);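 further: 0% = growth of cultures given vehicle only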; conditions: S. cerevisiae sgs1 mgt1 strain, at 50.0 µM, stronger effect = higher value
# Procedure, shortened: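 Percent growth inhibition was derived by comparing compound-exposed mutant yeast with vehicle-exposed cultures. The strain carries alterations in DNA damage repair.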
# [4] = NCI Yeast Anticancer Drug Screen. Data for the cln2 rad14 strain (AID 165);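 further: 0% = growth equal to vehicle treated cultures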; conditions: S. cerevisiae cln2 rad14 strain, at 50.0 µM, stronger effect = higher value
# Procedure, shortened: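 Yeast strain cln2 rad14, bearing defects in cell cycle control and DNA repair, serves as the test system; values reflect growth inhibition compared with vehicle.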
# [5] = NCI Yeast Anticancer Drug Screen. Data for the bub3 strain (AID 167); conditions: S. cerevisiae bub3 mutant strain, at 50.0 µM, stronger effect = higher value
# Procedure, shortened: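 Part of a panel of yeast mutants defective in DNA damage repair or cell cycle regulation. Each strain is grown with compound, and inhibition is calculated relative to solvent-treated cultures.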
# [6] = NCI Yeast Anticancer Drug Screen. Data for the mlh1 rad18 strain (AID 175); conditions: S. cerevisiae mlh1 rad18 strain growth inhibition; at 50.0 µM; stronger effect = higher value
# Procedure, shortened: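 Steps: expose repair-defective yeast to compound; measure growth; express inhibition against vehicle-treated controls.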
Structure (SMILES),growth inhibition [1],growth inhibition [2],growth inhibition [3],growth inhibition [4],growth inhibition [5],growth inhibition [6]
CS(=O)(=O)OC(OS(C)(=O)=O)(OS(C)(=O)=O)OS(C)(=O)=O,15.9%,6.2%,0.65%,-7.9%,-2.4%,9.3%
O=C(NC(Cc1ccccc1)C(=O)NNc1ccccc1Cl)OCc1ccccc1 (stereo unspecified),92.4% (active),86.3% (active),94.7% (active),55.5%,80% (active),89.5% (active)
COc1cc2c(cc1C/C=C/c1ccccc1)OCO2,-11.4%,-15.9%,-0.9%,-9.5%,17.1%,-6.4%
CC1CC(=O)CCC2(C)C(OC(C)(C)C)CCC12 (stereo unspecified),14.7%,-1.75%,-5.75%,9.15%,33.2%,21.1%
O=C1OC(=O)c2c1ccc1ccccc21,-6%,-21.6%,6.8%,-8.35%,0.95%,14.8%
CC(C)(C)OC(=O)Cc1ccc([N+](=O)[O-])cc1,2%,-19.6%,-10.7%,-5.85%,-3.05%,-17.7%
CCCC1(CCC)CNC(=O)NC1,0.45%,-3.9%,-5.1%,-11.1%,1.5%,-10.8%
NC(=S)N/N=C/c1ccc(OC(=O)Cc2ccccc2)cn1,19.7%,-6.6%,10.1%,7.1%,4.55%,16.4%
CCOC(OCC)c1ccccc1OC,1.85%,1.05%,4.95%,-15.1%,3.6%,-1.1%
BrCCC1CCCCCC1,8.75%,-5.4%,5.85%,6.05%,-4.25%,1.3%
Cn1c2ccccc2c2[nH]c3ccccc3c(=O)c21,54.5%,16.4%,-15.1%,-8.95%,-11.4%,28.6%
CCC(=O)C(OC(C)=O)C(OC(C)=O)C(OC(C)=O)C(COC(C)=O)OC(C)=O (stereo unspecified),-1.95%,-1.15%,-8.1%,27.8%,-3.95%,13.8%
CNC(=O)Oc1ccc2c(c1)[C@]1(C)CCN(C)[C@@H]1N2C,-9.7%,-29.8%,-32.7%,-5.55%,-35.7%,-37.2%
CCOC(CCCl)c1ccc(C)cc1 (stereo unspecified),-25.2%,-42.2%,-20.4%,20.1%,-33.6%,-20.5%
O=C1c2cc(Br)ccc2-c2ccc(Br)c3cccc1c23,-10.6%,-20.8%,-6.1%,10.3%,-1.05%,-20.3%
O=[N+]([O-])c1cccc(C=NC23CC4CC(CC(C4)C2)C3)c1,-2.15%,7.45%,-29.6%,28.7%,30.1%,-4.15%
O=C1NC2(c3ccccc3)CCCCC2O1 (stereo unspecified),-4.95%,-3.05%,-5.95%,1.95%,-6.35%,-6.6%
CSc1nc2c(c(=O)n1C)N=C(c1ccccc1)[C@H](C(CC(=O)c1ccccc1)c1ccccc1)C(c1ccccc1)N2 (stereo partly specified),46.6%,43.9%,41.1%,24.2%,14.6%,11.8%
NC(=S)c1ccc(N=Cc2ccccn2)cc1,-0.25%,-0.35%,-1.7%,-12.3%,3.1%,-8%
CC1COS(=O)(=O)CS(=O)(=O)O1 (stereo unspecified),-61.2%,-17.4%,-15.8%,-57.8%,6.7%,-16.1%
CCC(=O)OCC(OC(=O)CC)C(OC(=O)CC)C(OC(=O)CC)C(COC(=O)CC)OC(=O)CC (stereo unspecified),-0.5%,6.95%,-16.6%,-31.6%,1.35%,-3.75%

Structure (SMILES),growth inhibition [1],growth inhibition [2],growth inhibition [3],growth inhibition [4],growth inhibition [5],growth inhibition [6]
Cn1ccnc1SC(=O)C(Cl)(c1ccccc1)c1ccccc1,-13.2%,5.85%,-0.8%,-18.4%,0.35%,5.45%
Nc1nc(Cc2ccccc2)cc(-c2cc(Cc3ccccc3)nc(N)n2)n1,2.7%,4.7%,5.2%,1.8%,-6.3%,1.7%
CS(=O)(=O)C(C#N)S(C)(=O)=O,-1.85%,-1.05%,-6.05%,-19.2%,40.9%,-10.1%
Clc1ccc(OCCSCCCCCCCCCCSCCOc2ccc(Cl)cc2)cc1,-2%,-3.4%,13.9%,-24%,-8.7%,-21.1%
Cc1nn(CCO)c2nc(N)nc(N)c12,2.05%,3.35%,-0.4%,-1.45%,-6.35%,-3.2%
Cc1cc(-c2ccccc2)cc(C[n+]2ccccc2)[n+]1-c1ccccn1,12.8%,6.2%,9.2%,-3.8%,2.2%,18.9%
O=C(c1nc2ccccc2[nH]c1=O)C(O)c1ccccc1 (stereo unspecified),6.9%,-23.6%,-3.1%,17.4%,-12.8%,-2.2%
CC(=O)Nc1ccc(C=O)s1,-0.65%,6%,-15.4%,-36.2%,1.65%,-0.4%
O=S(=O)(O)c1ccc(Nc2ccnc3cc(Cl)ccc23)cc1,-21.4%,-32.1%,-39.8%,-3.9%,-29.1%,-10%
O=C(NC(CSC(=O)OCc1ccccc1)C(=O)Oc1ccc([N+](=O)[O-])cc1)OCc1ccccc1 (stereo unspecified),16.3%,-7.4%,3.45%,-23.8%,-0.45%,2.4%
Cc1sc2nc3n(c(=O)c2c1C)N=C(c1ccc([N+](=O)[O-])cc1)CS3,9.15%,-14.9%,-10.1%,24.1%,7.2%,-8.1%
Cc1ccc(S(=O)(=O)O/N=C2\CCC\C2=C/c2ccccc2)cc1,7.65%,-2.25%,26%,14.6%,-8.55%,23.8%
C=C(C)CCCCCCCCC,-4.8%,-5.8%,17.6%,1.4%,3%,-3.25%
O=C(O)CNC(=O)c1cccc(Cl)c1,12.4%,12.3%,14.7%,13.3%,16.9%,14.6%
CC(C)CC(=O)C(C)C(C)C (stereo unspecified),12.4%,-1.85%,4.25%,-4.25%,4%,1.5%
O=C1N[C@H](Cc2cnc[nH]2)C(=O)N2CCC[C@@H]12,15.2%,-3.55%,8.75%,16.1%,9.75%,23.7%
CCOC(=O)C(CC(C)C)NC(=O)c1cnc2ccccc2c1 (stereo unspecified),26.6%,-0.7%,25.6%,-13.8%,26.2%,21.9%
COC(=O)CCNC(=O)c1ccccc1,3.5%,-1.6%,-4.75%,-5.75%,1.2%,-3.25%
CCNCC(=O)Nc1ccc(C(=O)OC)cc1,-8%,-29.4%,-9.9%,-20%,1.45%,-28.9%
O=C(CCN1C(=O)c2ccccc2C1=O)c1cnc(N2C(=O)c3ccccc3C2=O)[nH]1,15.6%,-4.45%,11.4%,-22.4%,18.9%,2.5%

# Reference: PubChem BioAssay (NCI)
